# Screening results as filed in PubChem BioAssay.
# PGC1a acetyl inh: PGC1a acetylation modulation, inhibitor mode. U2OS PGC1a acetylation, AlphaScreen anti-acetyl-lysine; with virally co-expressed GCN5 acetyltransferase. inhibition, % at 15.6 µM. actives 0.17% (n = 350,000);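 active = every replicate shows inhibition of at least 40%; inconclusive = mean inhibition at least 40% but some replicate below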;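 also: 0% = neutral control wells and 100% = positive control wells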
# PAX8 inh HTS: inhibitors of PAX8 transcriptional activity in RMG-I cells; RMG-I TPO-luciferase reporter, SteadyGlo, 24 h; actives 1.2% (n = 360,000); inhibition, % at 12.6 µM;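 active = mean replicate inhibition at least 60% with every replicate also reaching 60%; inconclusive = only one of the two criteria is met; inactive = mean below 60% and not all replicates reaching 60%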;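 also: luciferase light reporting Pax8 driven TPO promoter activity; plate controls were median of neutral control wells for no effect and mitoxantrone controls for full effect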
# EWS-Fli block: EWS/Fli transcriptional activity inhibition | A673 NR0B1-luciferase reporter, viability-normalised | inhibition, % at 12.6 µM | actives 0.67% (n = 350,000);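 active = mean inhibition of at least 50% after viability correction, with every replicate also passing that limit; inconclusive = mean reaches 50% but only one of two replicates passes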;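 also: firefly luciferase signal divided by Alamar Blue viability fluorescence both relative to DMSO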
# LMP1 NFkB inh: Epstein-Barr LMP1 NF-kappaB reporter inhibition; LMP1-induced NF-kappaB luciferase reporter cells, luminescence; inhibition, % at 12.5 µM; actives 0.69% (n = 350,000); in the data active = inhibition above about 41%; inconclusive = no clear call, values can overlap the other calls;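 also: 0% = neutral control wells and 100% = reference inhibitor control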
# LGR2 inh: Drosophila LGR2 receptor signaling inhibition. inhibition, % at 9.99 µM. HEK293 LGR2, CRE-luciferase, bursicon-stimulated, 4 h. actives 0.35% (n = 380,000);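 active = drop in luminescence signal, shown as inhibition above about 50% in the replicate tests, limit read from the data, passing the limit was not always enough; inconclusive = probably only some replicates passing the limit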;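 also: agonist challenge used bursicon conditioned medium at about half maximal strength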
# TRPM1 prom inh: MITF TRPM1 promoter inhibition in SK-MEL-5 cells | SK-MEL-5 TRPM1 promoter luciferase, 24 h | inhibition, % at 12.5 µM | actives 0.83% (n = 330,000) | AID 488899;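 active = mean inhibition across replicates of 60% or more, whatever share of single replicates reaches that level; inconclusive = some that reach 60%, reason not given; inactive = mean inhibition across replicates below 60%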
# The depositor's hits bear a star; ? = inconclusive; nt = no result given; ! = not active in a repeat. In the library only some 2.2% were active in any assay of this set; here they are far more common.
SMILES,PGC1a acetyl inh,PAX8 inh HTS,EWS-Fli block,LMP1 NFkB inh,LGR2 inh,TRPM1 prom inh
Cc1ccc(S(=O)(=O)N(C)C[C@H]2OCc3cnnn3CCCC(=O)N([C@@H](C)CO)C[C@H]2C)cc1,5.4,62.2*!,5.1,5.2,7.1,nt
CCCNC(=O)N(C)C[C@@H]1Oc2ncc(-c3ccccc3F)cc2C(=O)N([C@H](C)CO)C[C@@H]1C,15.6,-16.0,-182.3,nt,-14.0,nt
C[C@@H]1CN([C@H](C)CO)C(=O)c2cc(NC(=O)Nc3ccc4c(c3)OCO4)ccc2O[C@H]1CN(C)C(=O)Nc1ccc(C(F)(F)F)cc1,5.2,65.4*,-42.2,nt,20.1,nt
COc1cc(Cl)nn(-c2ccccc2)c1=O,-1.1,-1.1,nt,-11.8,-9.1,5.1
COc1cccc(C#Cc2ccc([C@@H]3[C@H](CO)N4C(=O)CN(C(=O)c5ccncc5)C[C@@H]34)cc2)c1,-10.3,12.5,-6.9,nt,-5.9,nt
COC(=O)C1=C(C)N(C)C(=NCc2ccc(C(F)(F)F)cc2)NC1c1cccc(F)c1 (configuration not stated),nt,1.9,6.0,nt,10.5,nt
O=C(COc1ccc2ccccc2c1)NNC(=O)c1cnccn1,nt,2.3,nt,1.0,-19.8,6.1
Cc1ccc2nc(NC(=O)c3ccccc3F)sc2c1,-6.9,-34.0,42.6,-28.8,39.6,14.9
CCCC#Cc1ccc([C@@H]2[C@H](C#N)N(S(=O)(=O)c3cccc(F)c3)[C@H]2CO)cc1,-3.0,83.1*,20.3,nt,-12.2,nt
CCN1C=CC(=C2C(=O)c3ccccc3C2=O)C=C1,nt,nt,nt,90.2*,nt,99.6*
CN1CC(=O)N2C(c3ccc(Cl)cc3)c3[nH]c4ccccc4c3C[C@H]2C1=O (some centres not stated),-4.2,103.4*,49.3,-5.8,14.1,6.8
O=C(Nc1ccc2c(c1)[C@H]1C[C@H](CC(=O)N3CCOCC3)O[C@@H](CO)[C@H]1O2)C1CCOCC1,-0.5,-6.2,2.5,nt,2.9,nt
CO[C@H]1CN(C)C(=O)c2cc(NS(C)(=O)=O)ccc2OC[C@H](C)N(C(=O)CC2CC2)C[C@@H]1C,-3.5,-6.9,2.8,nt,18.1,nt
COc1cccc(/C=N/NC(=O)C(=O)N/N=C/c2cccc(OC)c2O)c1O,-8.9,6.0,11.3,-4.6,14.9,3.5
CC(=O)N1[C@@H](CO)[C@@H](c2ccccc2)C12CN(C(=O)c1ccccn1)C2,-2.2,-21.4,-13.9,nt,3.2,nt
C[C@@H]1CN([C@H](C)CO)C(=O)CCCn2cc(nn2)CO[C@@H]1CN(C)C(=O)c1cc(-c2ccccc2)on1,-6.2,-8.7,-2.1,nt,2.4,nt
O=C(C[C@@H]1C[C@@H]2c3cc(NS(=O)(=O)c4ccc(F)cc4)ccc3O[C@@H]2[C@@H](CO)O1)NC1CCCC1,3.4,2.7,1.2,nt,-3.4,nt
CSc1nc2ccc(NC(=O)c3ccccn3)cc2s1,nt,-40.1,22.3,4.1,70.7*,-1.3
S=C(NCC1CCCCC1)Nc1ccc(Oc2ccccc2)cc1,-2.4,-13.3,-6.3,47.7*,-1.1,7.9
COc1ccc(S(=O)(=O)N(C)C[C@@H]2Oc3ccc(NC(=O)Nc4ccc(C(F)(F)F)cc4)cc3CC(=O)N([C@H](C)CO)C[C@@H]2C)cc1,17.0,77.8*,43.9,nt,11.1,nt
Cc1noc(C)c1S(=O)(=O)Nc1ccc2c(c1)C(=O)N([C@@H](C)CO)C[C@H](C)[C@H](CN(C)S(=O)(=O)c1cccs1)OCCCC[C@H](C)O2,4.8,-3.2,10.2,nt,17.3,nt
COCC(=O)N1CCCCN2[C@H](CO)[C@H](c3ccc(-c4cccc(C)c4)cc3)[C@@H]2C1,5.1,-13.4,-4.2,nt,61.5*,nt
Cc1ccc(S(=O)(=O)Nc2ccc3c(c2)C(=O)N([C@@H](C)CO)C[C@H](C)[C@@H](CN(C)C(=O)NC2CCCCC2)OCCCC[C@@H](C)O3)cc1,1.6,-62.4,-3.7,nt,-9.5,nt
CC(C)C(=O)NC(c1cccc([N+](=O)[O-])c1)c1ccc2cccnc2c1O (configuration not stated),28.3,77.9*,33.0,52.5*,11.1,61.5*
C=C1C(=O)C23C(O)C1CCC2C12COC3(O)C(O)C1C(C)(C)CCC2O (configuration not stated),-14.2,nt,68.2*,nt,nt,nt
SMILES,PGC1a acetyl inh,PAX8 inh HTS,EWS-Fli block,LMP1 NFkB inh,LGR2 inh,TRPM1 prom inh
C[C@@H]1CN([C@H](C)CO)C(=O)c2cc(NC(=O)c3ccccc3)ccc2O[C@@H](C)CCCCO[C@H]1CN(C)Cc1ccc(Cl)c(Cl)c1,nt,nt,nt,nt,-3.3,nt
Cc1ccc2c(C(=O)CN3CCSCC3)c(C)[nH]c2c1,4.2,nt,nt,-5.1,nt,0.0
CCN1/C(=C/c2sc(-c3ccccc3C)c[n+]2C)Sc2ccccc21,nt,98.1*,65.4*,23.0,29.0,86.0*
COc1ccccc1S(=O)(=O)N(C)C[C@H]1Oc2cc(C#CCC3CCCC3)ccc2S(=O)(=O)N([C@H](C)CO)C[C@H]1C,-13.1,84.1*!,8.4,-6.6,0.6,nt
Oc1ccccc1N=Nc1nc(-c2ccccc2)c(-c2ccccc2)[nH]1,17.7,nt,nt,84.2*,42.5,80.4*
CCCCCOc1ccc(/C(C)=N/NC2=NCCN2)cc1,17.7,-5.0,20.9,-0.2,-3.3,-11.1
CC1=Nc2cc(C(=O)NCCCOC(C)C)ccc2Sc2ccc(C)cc21,-7.9,28.0,58.8*,-4.5,-0.3,37.6
CCC(C)NC(=O)Nc1ccc(Br)cc1 (configuration not stated),nt,-87.7,-44.3,-5.0,-4.1,-18.5
CCS(=O)(=O)N1Cc2ccccc2CC1C(=O)Nc1nnc(SCc2c(Cl)cccc2Cl)s1 (configuration not stated),4.7,113.3*,0.5,3.7,0.4,1.1
O=C(Nc1ccc(F)cc1F)c1c(C(F)(F)F)ccnc1Oc1ccccc1,-18.0,3.9,4.1,nt,nt,nt
Cc1coc2c1C(=O)C(=O)c1c-2ccc2c(C)cccc12,2.6,nt,nt,78.5*,nt,nt
CC(C)NC(=O)N(C)C[C@@H]1Oc2ccc(NC(=O)c3ccncc3)cc2C(=O)N([C@@H](C)CO)C[C@H]1C,7.2,-4.4,-0.7,nt,-14.1,nt
O=C(/C=C\Nc1ccccc1Br)c1ccc2c(c1)OCO2,nt,-49.9,75.2*,12.8,79.1*,43.9
CO[C@@H]1CN(C)C(=O)c2ccc(NS(C)(=O)=O)cc2OC[C@@H](C)N(C(=O)C2CC2)C[C@H]1C,9.7,4.4,-7.9,nt,6.0,nt
O=S(=O)(c1ccccc1F)N1CC[C@@H]2[C@@H](CO)Nc3ccc(C4=CCCCC4)cc3[C@@H]21,1.4,82.6*,-8.4,nt,-16.7,nt
C[C@H]1CN([C@@H](C)CO)C(=O)Cc2cc(NS(=O)(=O)c3ccccc3)ccc2O[C@H]1CN(C)Cc1ccc(-c2ccccc2)cc1,3.9,9.5,-7.5,nt,1.4,nt
COc1cc2ccccc2cc1C(=O)N/N=C/c1cccs1,4.9,41.4,58.5*,23.7,-16.2,nt
